About 83,000 compounds went through this panel and 20% of them were active in at least one assay; those are over-represented in the sample as a whole.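 48-hour exposure, single concentration, 96-well plates; percent growth endpoint where 0 means no net growth. Active: below 10.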 Active and inactive are the calls of the source.
Assays:
Test in all cases: NCI-60 one-dose screen, 48 h (100 = growth as untreated, 0 = no growth, -100 = all killed)
Conditions in all cases: 10 µM unless noted
SR leukemia = test system: SR leukemia
OVCAR-8 ovarian = test system: OVCAR-8 ovarian
OVCAR-5 ovarian = test system: OVCAR-5 ovarian
SK-OV-3 ovarian = test system: SK-OV-3 ovarian
OVCAR-3 ovarian = test system: OVCAR-3 ovarian
HS 578T breast = test system: HS 578T breast
NCI/ADR-RES ovarian = test system: NCI/ADR-RES ovarian
T-47D breast = test system: T-47D breast
BT-549 breast = test system: BT-549 breast
MDA-MB-435 melanoma = test system: MDA-MB-435 melanoma
SW-620 colon = test system: SW-620 colon
MCF7 breast = test system: MCF7 breast
HCT-116 colon = test system: HCT-116 colon
KM12 colon = test system: KM12 colon
OVCAR-4 ovarian = test system: OVCAR-4 ovarian
IGROV1 ovarian = test system: IGROV1 ovarian
HCC-2998 colon = test system: HCC-2998 colon

Measured: growth

O=C(Oc1ccccc1)C(Br)C(Br)c1ccccc1 (centres undefined)
inactive: OVCAR-8 ovarian 103% | OVCAR-5 ovarian 102% | SK-OV-3 ovarian 114% | HS 578T breast 85.9% | NCI/ADR-RES ovarian 113% | T-47D breast 94% | BT-549 breast 99.9% | MDA-MB-435 melanoma 94.5% | MCF7 breast 49.5% | HCT-116 colon 61.2% | KM12 colon 71.9%
active: SR leukemia -23.6% | OVCAR-3 ovarian -47% | SW-620 colon -77%

COc1cccc(C=Nc2cc(C(C)C)c(O)cc2C)c1O
inactive: SR leukemia 113% | OVCAR-8 ovarian 98.8% | OVCAR-5 ovarian 101% | OVCAR-4 ovarian 101% | SK-OV-3 ovarian 89.2% | IGROV1 ovarian 111% | OVCAR-3 ovarian 100% | T-47D breast 51.7% | BT-549 breast 101% | SW-620 colon 105% | MCF7 breast 92.5% | HCT-116 colon 99.1% | HCC-2998 colon 115% | KM12 colon 109%

Nc1ccc2c(c1)C(=O)c1cc(Cl)c(Cl)cc1-2
inactive: SR leukemia 82% | OVCAR-8 ovarian 92.3% | OVCAR-5 ovarian 95.9% | OVCAR-4 ovarian 89.9% | SK-OV-3 ovarian 97.9% | OVCAR-3 ovarian 110% | HS 578T breast 105% | NCI/ADR-RES ovarian 97.3% | T-47D breast 91% | BT-549 breast 85.2% | MDA-MB-435 melanoma 102% | SW-620 colon 101% | MCF7 breast 69.2% | HCT-116 colon 93.5% | HCC-2998 colon 98% | KM12 colon 92.8%

CCN(CC)CCCCCCCNc1c2ccc(Cl)cc2nc2ccc(OC)cc12
inactive: NCI/ADR-RES ovarian 12.7%
active: SR leukemia -16.5% | OVCAR-8 ovarian -41.8% | OVCAR-5 ovarian -8.18% | OVCAR-4 ovarian -43% | IGROV1 ovarian -64.3% | OVCAR-3 ovarian -39.6% | HS 578T breast -42.7% | T-47D breast -42.3% | BT-549 breast -20.9% | MDA-MB-435 melanoma -78.9% | SW-620 colon -52.9% | MCF7 breast -32.4% | HCT-116 colon -49.6% | HCC-2998 colon -78.9% | KM12 colon -37.2%

CC[C@@H](C)/C=C(C)/C=C/C(O)=C1\C(=O)N[C@@H](Cc2ccc(OC(=O)[C@@](OC)(c3ccccc3)C(F)(F)F)cc2)C1=O
inactive: SR leukemia 62.6% | OVCAR-8 ovarian 103% | OVCAR-5 ovarian 120% | SK-OV-3 ovarian 112% | OVCAR-3 ovarian 67.8% | HS 578T breast 67.8% | NCI/ADR-RES ovarian 49.6% | T-47D breast 113% | MDA-MB-435 melanoma 101% | SW-620 colon 96.7% | MCF7 breast 99.8% | HCT-116 colon 91% | KM12 colon 91.1%

CC(=O)Nc1c(Cl)cc2c(c1Cl)Cc1cc([N+](=O)[O-])ccc1-2
inactive: SR leukemia 70% | OVCAR-8 ovarian 77.7% | OVCAR-5 ovarian 117% | OVCAR-4 ovarian 81.2% | SK-OV-3 ovarian 84.4% | OVCAR-3 ovarian 72% | HS 578T breast 34.6% | NCI/ADR-RES ovarian 94.8% | BT-549 breast 84.4% | MDA-MB-435 melanoma 81% | SW-620 colon 81.5% | MCF7 breast 27.8% | HCT-116 colon 72.6% | HCC-2998 colon 87.4% | KM12 colon 78.2%

O=C1Nc2ccc(C(=O)O)c(O)c2C1=O
inactive: SR leukemia 105% | OVCAR-8 ovarian 107% | OVCAR-5 ovarian 95.3% | OVCAR-4 ovarian 112% | SK-OV-3 ovarian 110% | OVCAR-3 ovarian 113% | HS 578T breast 108% | NCI/ADR-RES ovarian 106% | T-47D breast 106% | BT-549 breast 106% | MDA-MB-435 melanoma 106% | SW-620 colon 104% | MCF7 breast 104% | HCT-116 colon 108% | HCC-2998 colon 117% | KM12 colon 106%

C=C1CCC2C3(C)COC(c4ccccc4)OC3CCC2(C)C1C/C=C1/C(=O)OCC1OC(C)=O (centres undefined)
inactive: SR leukemia 78.2% | OVCAR-8 ovarian 41.9% | OVCAR-5 ovarian 120% | OVCAR-4 ovarian 82.3% | SK-OV-3 ovarian 131% | IGROV1 ovarian 86.8% | OVCAR-3 ovarian 100% | T-47D breast 71.1% | BT-549 breast 103% | MDA-MB-435 melanoma 88.6% | SW-620 colon 41.4% | MCF7 breast 24.9% | HCT-116 colon 24.9% | HCC-2998 colon 107% | KM12 colon 84.4%

CC[C@@H](c1ccc(O)c(O)c1)[C@@H](CC)c1ccc(O)c(O)c1
active: T-47D breast -8.01% | SW-620 colon 5.74% | HCT-116 colon 9.12%
inactive: SR leukemia 52.6% | OVCAR-8 ovarian 101% | OVCAR-5 ovarian 115% | OVCAR-4 ovarian 68.1% | IGROV1 ovarian 98.1% | OVCAR-3 ovarian 50.6% | NCI/ADR-RES ovarian 99.9% | BT-549 breast 98% | MDA-MB-435 melanoma 62.9% | MCF7 breast 98.8% | HCC-2998 colon 103%

O=C(C(=O)N1CCOCC1)c1cn(CCCn2cc(C(=O)C(=O)N3CCOCC3)c3ccccc32)c2ccccc12
inactive: SR leukemia 103% | OVCAR-8 ovarian 104% | OVCAR-5 ovarian 102% | OVCAR-4 ovarian 109% | SK-OV-3 ovarian 111% | IGROV1 ovarian 107% | OVCAR-3 ovarian 119% | NCI/ADR-RES ovarian 109% | T-47D breast 94.7% | BT-549 breast 104% | MDA-MB-435 melanoma 111% | SW-620 colon 115% | MCF7 breast 95.4% | HCT-116 colon 98.4% | HCC-2998 colon 108% | KM12 colon 110%

CC(=O)N1N=C(c2ccc(C(F)(F)F)cc2)CC1c1ccc2c(c1)OCO2 (centres undefined)
inactive: SR leukemia 89.5% | OVCAR-8 ovarian 101% | OVCAR-5 ovarian 100% | OVCAR-4 ovarian 77.8% | SK-OV-3 ovarian 104% | OVCAR-3 ovarian 110% | HS 578T breast 97.8% | NCI/ADR-RES ovarian 95.8% | T-47D breast 86.2% | BT-549 breast 93.7% | MDA-MB-435 melanoma 78.2% | SW-620 colon 88.4% | MCF7 breast 78.6% | HCT-116 colon 45.5% | HCC-2998 colon 94.3% | KM12 colon 89.2%

Nc1ccc2c(c1)Cc1cc(Cl)c(Cl)cc1-2
inactive: SR leukemia 70.4% | OVCAR-8 ovarian 86.4% | OVCAR-4 ovarian 78.6% | SK-OV-3 ovarian 69.1% | IGROV1 ovarian 89.1% | HS 578T breast 67.9% | NCI/ADR-RES ovarian 62.9% | T-47D breast 85.3% | BT-549 breast 60.4% | MDA-MB-435 melanoma 28.1% | SW-620 colon 38.1% | MCF7 breast 30% | HCT-116 colon 49.5% | HCC-2998 colon 66.4% | KM12 colon 52.2%
active: OVCAR-3 ovarian 7.25%

CN(C)c1ncnc2c1ncn2C1CCCCO1 (centres undefined)
inactive: SR leukemia 87.7% | OVCAR-8 ovarian 107% | OVCAR-5 ovarian 104% | OVCAR-4 ovarian 104% | SK-OV-3 ovarian 107% | IGROV1 ovarian 112% | OVCAR-3 ovarian 113% | NCI/ADR-RES ovarian 108% | T-47D breast 105% | BT-549 breast 101% | MDA-MB-435 melanoma 111% | SW-620 colon 106% | MCF7 breast 96.6% | HCT-116 colon 104% | HCC-2998 colon 96.7% | KM12 colon 112%

CC1CN(CC(O)c2ccc(Br)cc2)CCO1 (centres undefined)
inactive: SR leukemia 92.3% | OVCAR-8 ovarian 96.2% | OVCAR-5 ovarian 103% | OVCAR-4 ovarian 116% | SK-OV-3 ovarian 112% | IGROV1 ovarian 109% | OVCAR-3 ovarian 107% | NCI/ADR-RES ovarian 108% | T-47D breast 107% | BT-549 breast 106% | MDA-MB-435 melanoma 121% | SW-620 colon 109% | HCT-116 colon 108% | HCC-2998 colon 103% | KM12 colon 107%

CS(=O)(=O)N1CCN(Cc2cc3nc(-c4cccc5[nH]ncc45)nc(N4CCOCC4)c3s2)CC1 (tested in a mixture with another compound)
inactive: SR leukemia 23.2% | OVCAR-8 ovarian 26.1% | OVCAR-5 ovarian 21.5% | OVCAR-4 ovarian 39.7% | OVCAR-3 ovarian 12.4% | NCI/ADR-RES ovarian 29.6% | BT-549 breast 33.6% | MDA-MB-435 melanoma 15.9% | SW-620 colon 40.8% | HCT-116 colon 23.8% | KM12 colon 24.8%
active: SK-OV-3 ovarian -25.6% | IGROV1 ovarian -30.2% | T-47D breast -7.59% | HCC-2998 colon -9.43%

COc1ccc(C2=NN(C(N)=S)C(c3ccc4c(c3)OCO4)C2)cc1 (centres undefined)
active: SR leukemia 4.75% | IGROV1 ovarian -22% | OVCAR-3 ovarian -21.5% | NCI/ADR-RES ovarian 5.5% | BT-549 breast -2.03% | MDA-MB-435 melanoma 3.04% | SW-620 colon 1.46% | HCT-116 colon 1.71% | HCC-2998 colon -24.7% | KM12 colon 2.57%
inactive: OVCAR-8 ovarian 20.9% | OVCAR-5 ovarian 75.1% | SK-OV-3 ovarian 33.8% | T-47D breast 36.7% | MCF7 breast 10.5%

CCOC(=O)CNC(=O)C1(NC(=O)CNC(=O)OCc2ccccc2)CCCC1
inactive: SR leukemia 103% | OVCAR-8 ovarian 107% | OVCAR-5 ovarian 95.1% | OVCAR-4 ovarian 106% | SK-OV-3 ovarian 104% | OVCAR-3 ovarian 142% | HS 578T breast 125% | NCI/ADR-RES ovarian 105% | T-47D breast 107% | BT-549 breast 98% | MDA-MB-435 melanoma 95.6% | SW-620 colon 110% | MCF7 breast 96.6% | HCT-116 colon 101% | HCC-2998 colon 105%

O=C(Oc1cccc2ccccc12)c1ccccc1C(=O)c1ccccc1
active: SR leukemia 3.67%
inactive: OVCAR-8 ovarian 91.7% | OVCAR-5 ovarian 102% | OVCAR-3 ovarian 65.6% | HS 578T breast 93.5% | NCI/ADR-RES ovarian 90.4% | T-47D breast 87.4% | BT-549 breast 99.7% | MDA-MB-435 melanoma 73.5% | SW-620 colon 99.4% | MCF7 breast 109% | HCT-116 colon 82% | HCC-2998 colon 103% | KM12 colon 92.2%

O=C1NC(=O)/C(=C\c2ccco2)S1
inactive: SR leukemia 113% | OVCAR-8 ovarian 105% | OVCAR-5 ovarian 95.9% | OVCAR-4 ovarian 121% | SK-OV-3 ovarian 97.1% | OVCAR-3 ovarian 106% | NCI/ADR-RES ovarian 103% | BT-549 breast 104% | SW-620 colon 100% | MCF7 breast 104% | HCT-116 colon 108% | HCC-2998 colon 116% | KM12 colon 103%

COc1ccc(C2CC(c3ccc4c(c3)OCO4)=NN2C=O)cc1 (centres undefined)
inactive: SR leukemia 100% | OVCAR-8 ovarian 106% | OVCAR-5 ovarian 110% | OVCAR-4 ovarian 92.8% | SK-OV-3 ovarian 108% | IGROV1 ovarian 127% | OVCAR-3 ovarian 128% | NCI/ADR-RES ovarian 103% | BT-549 breast 89.1% | MDA-MB-435 melanoma 110% | SW-620 colon 104% | MCF7 breast 98.6% | HCT-116 colon 96.4% | HCC-2998 colon 102% | KM12 colon 105%

From PubChem BioAssay (NCI)
